Sampled rows, rich in hits. Any-hit rate of the full collection: about 3.9%.
ERK AVP inh: vasopressin-driven ERK pathway inhibition | 72,000 tested, 0.99% active | Potency, µM (highest dose often 57.5 µM), for the others: top-dose activity, negative = inhibition, hits mostly inhibitors | AID 995 | HEK293-V1b, vasopressin-stimulated pERK AlphaScreen; note: % is set by controls: 0 for no effect and ±100 for the full control effect; nearly all actives have a fitted effect of over 55% in size
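Phosphorylated ERK1/2 detected via AlphaScreen bead proximity in lysates of V1b-expressing HEK293 cells given 25 nM vasopressin for 5 min after 30 min compound exposure (37 °C). AC50 from Hill equation; basal DMSO 0%, vasopressin 100%.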
Luciferase inh: inhibitors of firefly luciferase | AID 411 | Potency, µM (titrated, usually from 57.1 µM), for inactives: at the highest dose activity change, negative = inhibition, usual class: inhibitors | purified firefly luciferase, luminescence, 8 min | P08659 | 72,000 tested, 2.2% active; note: % is set by controls: 0 for no effect and ±100 for the full control effect; nearly all actives have a fitted effect of over 40% in size
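Inhibition of light generation by firefly luciferase from ATP and luciferin was profiled with concentration-response curves per sample, ATP held at 10 uM within the enzyme's linear range. Plates were read by luminescence after an 8-minute ambient incubation.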
GBA mod: alters purified human glucocerebrosidase activity; 48,000 tested, 1.1% active; Potency, µM; purified enzyme, resorufin glucoside fluorescence (screen aimed at inhibitors), 20 min; AID 360; in the data active = potency below about 15 µM; inconclusive = mostly about 16 µM to 33 µM;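 note: the screen sought inhibitors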
Target sequence (P04062 whole entry, looked up): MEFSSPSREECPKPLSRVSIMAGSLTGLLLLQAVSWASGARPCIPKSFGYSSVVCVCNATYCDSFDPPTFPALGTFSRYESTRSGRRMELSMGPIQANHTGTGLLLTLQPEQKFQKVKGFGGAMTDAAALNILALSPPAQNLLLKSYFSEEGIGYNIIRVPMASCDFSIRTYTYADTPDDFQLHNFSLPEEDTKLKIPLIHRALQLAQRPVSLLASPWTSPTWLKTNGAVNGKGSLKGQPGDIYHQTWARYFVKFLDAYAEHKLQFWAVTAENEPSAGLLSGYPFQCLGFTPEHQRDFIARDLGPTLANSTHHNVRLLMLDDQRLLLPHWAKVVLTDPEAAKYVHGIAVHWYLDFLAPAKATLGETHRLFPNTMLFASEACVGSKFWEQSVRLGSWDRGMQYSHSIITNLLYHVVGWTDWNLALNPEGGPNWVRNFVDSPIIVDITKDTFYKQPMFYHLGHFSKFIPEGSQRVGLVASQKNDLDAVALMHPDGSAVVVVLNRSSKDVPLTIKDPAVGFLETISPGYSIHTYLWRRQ
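Wild-type enzyme at 0.2 nM final in 50mM citric acid/KH2PO4, 10mM sodium taurocholate, 0.01% tween-20, pH 5.9, with resorufin beta-D-glucopyranoside at 30 uM final. Compounds titrated, 20 min at RT, red fluorescence read; AC50 from titration.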
Bst PK mod: alters activity of Bacillus stearothermophilus pyruvate kinase; purified pyruvate kinase, luminescence ATP production; ribose 5-phosphate activator present at AC10; Potency, µM; 51,000 tested, 1.2% active; in the data active = potency below about 11 µM; inconclusive = mostly about 12 µM to 25 µM;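 the screen sought inhibitors and activators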;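 note: scaled between full activation by ribose 5 phosphate and full inhibition by luteolin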
The depositor's hits bear a star; [ ] = another dose, or the depositor's remark. Unless noted, calls come from the whole dose curve; as a rule, active = well fitted curve in the direction sought with a large enough effect; inconclusive = small, poorly fitted or top-dose-only effect, or another doubt; inactive = no such curve, though single readings can be large; an effect the other way counts as inactive or inconclusive. Potency is the fitted concentration of half-maximal effect.

Results for NC(=O)c1ccc(-c2ncc(-c3ccccc3)o2)cc1 ?
ERK AVP inh: 45%; Luciferase inh: 13µM*; GBA mod: >77; Bst PK mod: 4*

What do the screens show for `NCCNC(=S)S`?
ERK AVP inh: -17%[11.5 µM]; Luciferase inh: -2%[11.4 µM]

What do the screens show for `COc1cc(C(=O)Nc2ccc3c(c2)OCCO3)ccc1OC(F)F`?
ERK AVP inh: inconclusive; Luciferase inh: 16µM*; GBA mod: >77; Bst PK mod: inconclusive

How did c1ccc2c(N3CCCCC3)nc(N3CCCC3)nc2c1 do in these assays?
ERK AVP inh: -3%; Luciferase inh: 4%; GBA mod: inactive; Bst PK mod: >57

How did O=C(Nc1ccc(F)cc1)N(Cc1ccco1)Cc1cc2cc3c(cc2[nH]c1=O)OCO3 do in these assays?
ERK AVP inh: 20µM*; Luciferase inh: -1%; GBA mod: 11*; Bst PK mod: 3.8*

What do the screens show for `C[C@@H](c1ccccc1)N1C(=O)[C@H]2[C@H]3[C@H](O)[C@H](O)C/C(=N/OCc4ccccc4)[C@H]3CC[C@@H]2C1=O`?
ERK AVP inh: 9%[11.5 µM]; Luciferase inh: -1%[11.4 µM]

How did COC(=O)CC(=O)CSc1nc2c(cc1C#N)CCCCC2 do in these assays?
ERK AVP inh: -18%; Luciferase inh: 13µM*; GBA mod: >77; Bst PK mod: inactive

How did COCCNc1cc(-c2ccccc2C)ncn1 do in these assays?
ERK AVP inh: 2%; Luciferase inh: 0%[2.29 µM]

Results for O=C(COC(=O)CSc1nnc(-c2ccc(Cl)cc2)o1)NCc1ccc2c(c1)OCO2 ?
ERK AVP inh: 8%; Luciferase inh: -1%; GBA mod: 11*; Bst PK mod: >57

How did CO[C@@H]1COC(=O)[C@H](COCc2ccccc2)NC(=O)C/C=C\[C@@H](C)[C@H](OC)COC(=O)[C@H](COCc2ccccc2)NC(=O)C/C=C\[C@H]1C do in these assays?
ERK AVP inh: 15%[11.5 µM]; Luciferase inh: 0%[11.4 µM]

How did COc1cc(SC)ccc1C(=O)Nc1ccon1 do in these assays?
ERK AVP inh: inconclusive; Luciferase inh: 25µM*; GBA mod: >77; Bst PK mod: inconclusive

How did COc1ccc(/C=N/c2nc3ccccc3n2C)cc1OC do in these assays?
ERK AVP inh: 9%; Luciferase inh: 20µM*; GBA mod: >77; Bst PK mod: inactive

What do the screens show for `O=C(Nc1ccc(S(=O)(=O)N2CCCC2)cc1)c1ccc(CN2CCOCC2)cc1`?
ERK AVP inh: 10µM*; Luciferase inh: 1%; GBA mod: inactive; Bst PK mod: >57

What do the screens show for `COC(=O)C(c1ccccc1Cl)N1CCc2sccc2C1` (centres undefined)?
ERK AVP inh: 4%

How did CC(C)(C)Nc1ncnc2c1cnn2-c1ccccc1 do in these assays?
Luciferase inh: 5µM*

How did c1ccc(-n2nnc3c(N4CCOCC4)ncnc32)cc1 do in these assays?
ERK AVP inh: -14%; Luciferase inh: 5µM*; GBA mod: >77; Bst PK mod: 9.2*

Results for Cc1ccc(C)n1-n1cnc2sc(-c3ccccc3)cc2c1=O ?
ERK AVP inh: -26%; Luciferase inh: -2%; GBA mod: >77; Bst PK mod: >57

Results for O=C(Nc1cccnc1)c1ccc(Oc2ccccc2)cc1 ?
ERK AVP inh: -27%; Luciferase inh: 13µM*; GBA mod: 15*; Bst PK mod: inactive

What do the screens show for `COc1ccccc1-c1cc(C(F)(F)F)nc(S(=O)(=O)CCCC(=O)NC(C)C)n1`?
ERK AVP inh: -15%; Luciferase inh: 2%; GBA mod: >77; Bst PK mod: >57

Results for COCc1cc(=O)n2c(-c3ccc(C)cc3)n[nH]c2n1 ?
Luciferase inh: 13µM*

How did Nn1c(-c2cccs2)nc2sc3c(c2c1=O)CCCC3 do in these assays?
ERK AVP inh: 12%; Luciferase inh: 16µM*; GBA mod: >77; Bst PK mod: inconclusive

How did O=C(c1cc(-c2ccncc2)nc2ccccc12)N1CCN(c2ccccn2)CC1 do in these assays?
ERK AVP inh: 24%; Luciferase inh: -13%; GBA mod: >77; Bst PK mod: >57

How did O=C(Nc1cccc2nsnc12)c1ccc2c(c1)OCCO2 do in these assays?
ERK AVP inh: 27%; Luciferase inh: 20µM*; GBA mod: >77

How did CCC(=O)N[C@@H]1CCc2cccc(OC)c2C1 do in these assays?
ERK AVP inh: 10%; Luciferase inh: 25µM*

How did Cc1cc2ncc(C(=O)Nc3ccccc3)c(C)n2n1 do in these assays?
ERK AVP inh: -12%; Luciferase inh: 1%; GBA mod: >77; Bst PK mod: >57

How did Cc1ccnc(NC(=O)CCC(=O)N(CC(=O)NC(C)(C)C)C2CCCC2)c1 do in these assays?
ERK AVP inh: 39%; Luciferase inh: 3%; GBA mod: >77; Bst PK mod: >57

Results for O=c1cnn(-c2ccccc2)c(-c2ccccc2)c1 ?
ERK AVP inh: -19%; Luciferase inh: 13µM*; GBA mod: >77

What do the screens show for `O=C1c2ccccc2C(Nc2ccc3c(c2)OCO3)N1Cc1ccco1` (centres undefined)?
ERK AVP inh: 25µM*; Luciferase inh: -11%

What do the screens show for `CCOC(=O)N1CCC(NC(=O)c2cc3c(-c4ccc(OC)c(OC)c4)nn(C)c3s2)CC1`?
ERK AVP inh: 9%; Luciferase inh: 0%; GBA mod: >77; Bst PK mod: >57

What do the screens show for `COc1cnn(-c2ccccc2)c(=O)c1N(C)C`?
ERK AVP inh: -32%; Luciferase inh: -1%; GBA mod: >77; Bst PK mod: >57

How did CN(C)S(=O)(=O)c1cccc(-c2cn3ccccc3n2)c1 do in these assays?
ERK AVP inh: -18%; Luciferase inh: -17%; GBA mod: >77

What do the screens show for `COC(=O)c1ccc(OCC(=O)c2ccc(O)cc2O)cc1`?
ERK AVP inh: inconclusive; Luciferase inh: 13µM*; GBA mod: inconclusive

How did c1cncc(-c2nnc(-c3ccco3)o2)c1 do in these assays?
ERK AVP inh: -10%; Luciferase inh: -3%; GBA mod: >77; Bst PK mod: >57

How did CCc1nc(Nc2ccc(N3CCN(C(C)=O)CC3)cc2)c2oc3ccccc3c2n1 do in these assays?
ERK AVP inh: 32µM*; Luciferase inh: -14%; GBA mod: inconclusive; Bst PK mod: inactive

Results for O=C(NC1CCCCCCC1)C1=COCCO1 ?
ERK AVP inh: -29%; Luciferase inh: -9%; GBA mod: >77; Bst PK mod: >57

What do the screens show for `N#Cc1c(/N=C/c2ccco2)sc2c1CCC2`?
ERK AVP inh: -9%; Luciferase inh: 2.5µM*; GBA mod: >77

How did Brc1ccc(-c2cnc(-c3cccs3)o2)cc1 do in these assays?
ERK AVP inh: 1%; Luciferase inh: inconclusive; GBA mod: >77; Bst PK mod: 1.3*

How did O=C(Nc1nc2ccccc2s1)C1CCCN1S(=O)(=O)c1ccc(Cl)cc1 (centres undefined) do in these assays?
ERK AVP inh: 20µM*; Luciferase inh: 1%; GBA mod: >77; Bst PK mod: inconclusive

Results for Cc1cccc2nc(=S)n(C(=O)c3ccco3)n12 ?
ERK AVP inh: -6%; Luciferase inh: 2µM*; GBA mod: >77; Bst PK mod: inconclusive

What do the screens show for `COc1cccc(Nc2ncc3nc(C)c(=O)n(C)c3n2)c1`?
ERK AVP inh: -7%; Luciferase inh: -14%[11.4 µM]

Results for O=C(Nc1ccc2c(c1)OCCO2)C1CCN(S(=O)(=O)c2cccc3nsnc23)CC1 ?
ERK AVP inh: 10%; Luciferase inh: 2%; GBA mod: >77; Bst PK mod: 9.3*

How did CCn1c(=O)c(=O)[nH]c2cc(C(=O)NC3CCCc4ccccc43)ccc21 (centres undefined) do in these assays?
ERK AVP inh: -12%; Luciferase inh: 3%; Bst PK mod: inactive
